{"source": "PubChem BioAssay (NCATS)", "note": "Results filed as inconclusive are left out. Unmarked numbers belong to inactive results. Calls of active or inactive are those of the source. Calls come from the whole dose curve; as a rule, active = well fitted inhibition curve with a large enough effect; inconclusive = small, poorly fitted or top-dose-only effect; inactive = flat fitted curve, though single readings scatter. % is set by controls: 0 for no effect and ±100 for the full control effect."}
{"experiment": "P-glycoprotein substrates identified in KB-8-5-11 adenocarcinoma cell line, qHTS therapeutic library screen (AID 1346987); note: nearly all actives have a fitted effect of over 65% in size", "settings": "KB-8-5-11 (P-gp overexpressing) viability, CellTiter-Glo, 72 h; series mostly up to 44.5 µM; activity change, negative = cytotoxicity: at the top concentration", "outline": "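P-gp-mediated resistance screen: KB-8-5-11 cells treated 72 h with compounds in dose-response. CellTiter-Glo viability.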"}
{"smiles": "CC(C)=CCC[C@@](C)(O)[C@H]1CC[C@]2(C)[C@@H]1[C@H](O)CC1[C@@]3(C)CC[C@H](O[C@@H]4O[C@H](CO)[C@@H](O)[C@H](O)[C@H]4O[C@@H]4O[C@H](CO)[C@@H](O)[C@H](O)[C@H]4O)C(C)(C)[C@@H]3CC[C@]12C", "note": "(some centres undefined)", "outcome": "inactive [at 17.3 µM]"}
{"smiles": "C[C@@H]1O[C@@H](O[C@@H]2[C@@H](O)[C@H](O[C@@H]3[C@@H](O)[C@@H](O)[C@H](O[C@H]4[C@H](OC(=O)[C@]56CCC(C)(C)C[C@H]5C5=CCC7[C@@]8(C)C[C@H](O)[C@H](O[C@@H]9O[C@H](C(=O)O)[C@@H](O)[C@H](O)[C@H]9O)[C@@](C)(CO)C8[C@H](O)C[C@@]7(C)[C@]5(C)C[C@H]6O)O[C@@H](CO)[C@@H]4O)O[C@H]3C)OC[C@H]2O)[C@H](O)[C@H](O)[C@H]1O", "note": "(some centres undefined)", "activity change, negative = cytotoxicity": "8.82% [at 9.29 µM]"}
{"smiles": "COc1cc(CCCO)ccc1O[C@@H]1O[C@H](CO)[C@@H](O)[C@H](O)[C@H]1O", "outcome": "inactive"}
{"smiles": "C[C@H]1[C@H](C)CC[C@]2(C(=O)OC3OC(CO)C(O)C(O)C3O)CC[C@]3(C(=O)O)C(=CCC4[C@@]5(C)CC[C@H](O[C@@H]6O[C@@H](C)[C@H](OC7OC(CO)C(O)C(O)C7O)[C@@H](O)[C@H]6O)C(C)(C)C5CC[C@]43C)[C@H]12", "note": "(some centres undefined)", "activity change, negative = cytotoxicity": "-1.84% [at 9.29 µM]"}
{"smiles": "COc1cc(O)cc2c1C(=O)OC(C)CCCCCCC2", "note": "(centres undefined)", "activity change, negative = cytotoxicity": "-1.32%"}
{"smiles": "Cc1ncc([N+](=O)[O-])n1C[C@H](O)CN1CCOCC1", "activity change, negative = cytotoxicity": "8.77%"}
{"smiles": "CC(C)CC[C@@H](O)[C@](C)(O)[C@H]1CC[C@@]2(O)C3=CC(=O)[C@@H]4C[C@@H](O)[C@@H](O)C[C@]4(C)[C@H]3CC[C@]12C", "outcome": "inactive"}
{"smiles": "CC1OC(OC2CCC3(C)C(CCC4(C)C3C=CC35OCC6(CCC(C)(C)CC63)CCC45C)C2(C)CO)C(OC2OC(CO)C(O)C(O)C2O)C(O)C1OC1OC(CO)C(O)C(O)C1O", "note": "(centres undefined)", "activity change, negative = cytotoxicity": "2.86% [at 9.29 µM]"}
{"smiles": "O=C(c1ccc(Cl)c([N+](=O)[O-])c1)N1CCN(c2ccccc2F)CC1", "activity change, negative = cytotoxicity": "1.04%"}
{"smiles": "CC(C)=CCC/C(C)=C/CO[C@@H]1O[C@H](CO[C@@H]2OC[C@](O)(CO)[C@H]2O)[C@@H](O)[C@H](O)[C@H]1O", "outcome": "inactive [at 17.3 µM]"}
{"smiles": "CC(C)C1NC(=O)C2CCCN2C1=O", "note": "(centres undefined)", "activity change, negative = cytotoxicity": "1.69%"}
{"smiles": "C=C(CCO[C@@H]1O[C@H](CO)[C@@H](O)[C@H](O)[C@H]1O)C(=O)O", "outcome": "inactive"}
{"smiles": "CC(=O)O[C@@H]1CC2C(C)(C)C(=O)C=C[C@]2(C)C2CC[C@]3(C)C(=CC(=O)[C@@H]3c3ccoc3)[C@@]21C", "note": "(some centres undefined)", "activity change, negative = cytotoxicity": "-9.6% [at 17.3 µM]"}
{"smiles": "CN1CCN(C2=Nc3ccccc3Nc3ccc(O)cc32)CC1", "outcome": "inactive"}
{"smiles": "C=C1[C@H]2CCC3[C@]4(C)CCC[C@@](C)(C(=O)O)C4CC[C@]3(C2)[C@H]1OC(C)=O", "note": "(some centres undefined)", "outcome": "inactive"}
{"smiles": "O=C(O)/C=C/c1ccc(O[C@@H]2O[C@H](CO)[C@@H](O)[C@H](O)[C@H]2O)cc1", "activity change, negative = cytotoxicity": "3.17%"}
{"smiles": "C/C=C(\\C)C(=O)OC[C@H]1O[C@@H](O[C@H]2[C@@H](O[C@H]3O[C@H](COC(=O)/C(C)=C/C)[C@@H](O)[C@H](O)[C@H]3O[C@@H]3O[C@H](CO)[C@@H](O)[C@H](OC(=O)/C(C)=C/C)[C@H]3O)O[C@H](COC(=O)/C(C)=C/C)[C@@H](O)[C@@H]2O)[C@H](O)[C@@H](O)[C@@H]1O", "outcome": "inactive [at 9.29 µM]"}
{"smiles": "CC[C@H](C)[C@H](NC(=O)[C@H](Cc1ccc(O)cc1)NC(=O)[C@@H](N)C(C)C)C(=O)N[C@@H](Cc1cnc[nH]1)C(=O)N1CCC[C@H]1C(=O)N[C@@H](Cc1ccccc1)C(=O)O", "activity change, negative = cytotoxicity": "1.21% [at 5.11 µM]"}
{"smiles": "NC[C@@H]1O[C@@H](O[C@@H]2[C@@H](O[C@@H]3O[C@H](CO)[C@@H](O)[C@H]3O)[C@H](O)[C@@H](N)C[C@H]2N)[C@@H](N)[C@H](O)[C@H]1O", "outcome": "inactive [at 9.29 µM]"}
{"smiles": "CC1(C)C[C@@H]2[C@H](C1)[C@@]1(C)C[C@]13C(O)OC[C@]3(O)[C@H]2O", "note": "(some centres undefined)", "activity change, negative = cytotoxicity": "2.05%"}
{"smiles": "C[C@@H](CC[C@@H]1[C@@]2(C)CCCC(C)(C)C2CC[C@@]1(C)O)CC(=O)O", "note": "(some centres undefined)", "activity change, negative = cytotoxicity": "9.49%"}
{"smiles": "CC1=CC[C@@]2(C)CC[C@@](O)(C(C)C)[C@@H]2[C@@H](O)C1", "activity change, negative = cytotoxicity": "4.04%"}
{"smiles": "CC(C)(O)C1OC1C1=CC(=O)C2(C)OC2C1O", "note": "(centres undefined)", "outcome": "inactive"}
{"smiles": "O=C(O)/C=C/c1ccc2occc2c1O[C@@H]1O[C@H](CO)[C@@H](O)[C@H](O)[C@H]1O", "activity change, negative = cytotoxicity": "3.22%"}
